Beta2AR agonist = activates human beta-2 adrenergic receptor causing internalization. P07550. Am2.2-beta2AR cells, FAP receptor internalization, flow cytometry. response, % (no concentration beside the values). 0.43% of 340,000 active;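 active = response above a set limit, near 3 SD of response in nonfluorescent compounds, cut at about 42% in these data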
Exocytosis inh = lytic granule exocytosis inhibition; AID 651702; TALL-104 LAMP-1 surface exposure, flow cytometry; cells stimulated with thapsigargin and PMA; 0.66% of 360,000 active; inhibition, % at 10 µM;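 active = inhibition above about 55%, limit read from the data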
ABHD5 PLIN5 PPI = inhibitors of human ABHD5-perilipin-5 interaction; Q00G26+Q8WTS1; Split G. princeps luciferase complementation, luminescence, 4 h; inhibition, % at 4 µM; 0.78% of 360,000 active;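 active = inhibition above the mean inhibition across every tested compound plus 3 SD, cut at about 22% in these data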;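 note: 0% = DMSO only wells and the 100% control is not disclosed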
TLR9-MyD88 block = inhibitors of human TLR9-MyD88 binding; CHO BLA complementation TLR9-MyD88, CCF4 FRET ratio; inhibition, % at 4.98 µM; 0.21% of 340,000 active; AID 504734;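 active = inhibition above the mean over all tested compounds plus 3 SD, cut at about 21% in these data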;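 note: 0% = DMSO only wells and 100% = clavulanate BLA inhibitor control wells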
NOD2 RIPK2 PPI = NOD2-RIPK2 protein interaction inhibition; 0.38% of 360,000 active; AID 624267; CHO BLA complementation NOD2-RIPK2, CCF4 ratio; inhibition, % at 4.98 µM; in the data active = inhibition above about 21%;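 note: 0% = vehicle only and 100% = reference blocker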
TLR4 MyD88 comp = inhibitors of human TLR4-MyD88 binding; HeLa CL3-4 TLR4/MyD88 BLA complementation, FRET ratio; inhibition, % at 8.4 µM; 0.18% of 200,000 active; in the data active = inhibition above about 25%;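 note: 0% = vehicle and 100% = reference inhibitor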
TLR9-MyD88 cf = TLR9-MyD88 interaction inhibition, confirmation. shares compounds with TLR9-MyD88 block. CHO TLR9/MyD88 BLA complementation, CCF4 FRET ratio. inhibition, % at 4.98 µM. 51% of 680 active. AID 540250;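 active = mean inhibition across three repeats above about 21% taken from the earlier screen, limit read from the data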;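 note: blue over green emission ratio reports constitutive TLR9 MyD88 association via BLA complementation; 0% = DMSO vehicle wells and 100% = clavulanate BLA inhibitor wells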
BLA counter = beta-lactamase reporter inhibition, counter-screen artifact. CHO-BLA cells, CCF4 FRET ratio, BLA reporter. 7% of 680 active. inhibition, % at 4.98 µM. shares compounds with TLR9-MyD88 block;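 active = mean inhibition above a 50% cutoff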;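 note: counterscreen of TLR9-MyD88 hits on CMV-driven BLA in CHO-K1 cells; 0% = DMSO alone and 100% = clavulanate blocking BLA; higher means less blue over green ratio so more BLA blockade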
TLR9 CHO tox = CHO cell toxicity counter-screen for TLR9-MyD88 inhibitors | shares compounds with TLR9-MyD88 block | TLR9-MyD88 CHO cells cytotoxicity, luminescence | 39% of 680 active | AID 588336 | inhibition, % at 4.98 µM; in the data active = inhibition above about 11%
The depositor's hits bear a star; nt = not tested or not shown. Only some compounds are listed: those with a hit (about 2% of all), similar ones and a draw of the others.

SMILES	Beta2AR agonist	Exocytosis inh	ABHD5 PLIN5 PPI	TLR9-MyD88 block	NOD2 RIPK2 PPI	TLR4 MyD88 comp	TLR9-MyD88 cf	BLA counter	TLR9 CHO tox
CN(c1ccccc1)S(=O)(=O)c1cccc(C(=O)NC2CCCCC2)c1	0.1	-0.9	0.5	-6.7	-2.8	nt	nt	nt	nt
COc1ccc(/C=C/C(=O)NC(=S)Nc2ccc(S(=O)(=O)Nc3ccc(OC)nn3)cc2)cc1	0.6	-2.9	-3.9	26.9*	-5.2	-4.5	-3.5	-1.4	-1.3
COc1ccc(O)c(/C=N/NC(=S)Nc2cccnc2)c1	-3.3	-5.3	0.6	28.9*	5.2	-3.0	15.0	8.1	16.7*
O=[N+]([O-])c1ccc(Sc2cc[n+]([O-])c3ccccc23)c([N+](=O)[O-])c1	5.3	26.7	-0.4	31.7*	-0.8	nt	23.5*	7.2	30.3*
CCOC(=O)c1ccc(NC(=O)COC)cc1	9.6	0.2	-2.9	2.0	0.9	17.4	nt	nt	nt
COC(=O)C[C@@H]1OC[C@H](C(C)C)N1S(=O)(=O)c1ccc(C)cc1	nt	-3.8	-1.5	nt	-14.9	nt	nt	nt	nt
C=CCn1nc2n(c1=O)-c1ccccc1SC2	5.1	-2.0	3.4	22.7*	0.8	nt	-0.1	2.6	-2.2
CCOC(=O)COc1ccc2c(C#N)c3ccccn3c2c1	-3.9	-0.7	-6.5	25.8*	3.8	14.8	2.7	6.3	1.1
COc1cc(/C=N/NC(=O)c2ccc([N+](=O)[O-])cc2Cl)cc(Br)c1O	-6.8	1.0	-1.8	33.7*	3.4	-4.3	-2.2	-1.1	-3.8
COc1ccc(C(=O)/C=C/c2cccs2)c(OC(=O)N2CCOCC2)c1	-20.2	0.2	5.8	-6.7	-18.4	-1.4	nt	nt	nt
Cc1ccc(-c2nn(-c3ccccc3)cc2C(=O)N2CCN(c3ccccn3)CC2)cc1	-20.1	10.1	1.8	-2.6	1.5	8.4	nt	nt	nt
COc1cc(C(=O)NC2CCN(Cc3ccccc3)CC2)cc(Cl)c1OC	-0.4	19.7	-7.2	25.7*	5.6	nt	4.5	3.8	4.6
O=Nc1c(O)n(Cc2cccc(C(F)(F)F)c2)c2ccccc12	-0.2	2.5	-2.4	33.5*	13.5	11.9	8.7	9.0	1.9
O=CN1CCN(C(=O)c2ccccc2Cl)CC1	-0.9	-3.1	0.9	43.7*	-5.4	-2.2	-5.5	-5.4	-2.5
CC(C)Oc1cc(F)ccc1-c1cc(C(=O)Nc2cccc(C(F)(F)F)c2)[nH]n1	nt	-6.4	-18.6	nt	7.8	nt	nt	nt	nt
COC(=O)c1cn[nH]c1NC(=S)Nc1ccc(Cl)c(Cl)c1	20.8	7.2	-6.8	21.9*	9.1	-0.6	20.6	12.9	5.7
COc1ccc(C(=O)NC2CC2)cc1OC1CCN(Cc2ccccc2)CC1	1.6	-6.6	-1.1	-10.2	-4.6	nt	nt	nt	nt
CC1(C)CC(=O)C=C(c2ccc(COC(=O)C(c3ccccc3)c3ccccc3)cc2)C1=O	nt	-3.2	-5.2	-6.5	-12.8	nt	nt	nt	nt
CCCCN(CCCC)c1nc2ccccc2nc1C(C#N)C(=O)NCCCOC (configuration not stated)	8.4	4.1	0.8	40.0*	-7.9	19.4	8.8	12.6	5.7
CN(C)c1ccc(C(=O)/C=C/c2ccc(Br)cc2)cc1	-1.2	-2.0	4.7	-6.2	-10.8	3.7	nt	nt	nt
COc1ccc(N=Cc2sc(O)c3ccccc23)cc1	-83.8	3.7	-21.9	22.3*	2.1	21.0	20.9*	18.3	-1.1
Cn1c(O)c(/C=N/NC(=O)c2cc3ccccc3cc2O)c2ccccc21	0.1	82.9*	-3.5	30.9*	17.4	nt	22.6*	16.1	25.3*
COc1ccccc1NC(=O)N(C)C[C@@H]1OCc2cnnn2CCCC(=O)N([C@@H](C)CO)C[C@@H]1C	nt	3.1	-10.9	-9.7	0.8	nt	nt	nt	nt

Assay outcomes: PubChem BioAssay, several laboratories
